According to PubChem BioAssay (EPA / NIEHS):
Several values for one entry are separate records, joined by “and”; a condition that tells them apart may be missing. Identical values can stand only once. A structure can be active in one record and inactive in another. Activity calls are given as the source filed them. How the source made its calls: active means hit-call score of the fitted dose curve at least 0.9, where 1 is the maximum; inactive means score below 0.9.

assay: CCTE_Shafer_MEA_acute_firing_rate_mean: CCTE's Neural Acute Assay for Mean Firing Rate, Shafer Lab (AID 2284009)
Procedure: CCTE_Shafer_MEA_acute assay is conducted using Axion Biosystems 48 well microelectrode array (MEA) plates and Maestro recording system. Each well of the MEA plate contains a grid of 16 microelectrodes embedded in the culture surface. Electrically active cells, such as neurons, can be cultured over the electrodes, and electrical activity in these cells can be recorded extracellularly. The spontaneous firing of neurons is captured from each electrode on a microsecond timescale providing both temporally and spatially precise data. […] The CCTE_Shafer_MEA_acute assay uses primary cultures of rat cortical neurons. As these cultures mature over time, neural networks develop functional activity and form cohesive networks in which electrical activity can be highly coordinated. Baseline 40-minute recordings are made on days post-plating 13 or 15, followed by a secondary 40-minute recording after chemical exposure.CCTE_Shafer_MEA_acute_firing_rate_mean is a component of the CCTE_Shafer_MEA_acute assay. It measures the frequency number of spikes (action potential firings) as the total number of spikes divided by the length of the recording in a microelectrode array (MEA) using Axion Biosystems Maestro 768 channel amplifier with the AxIS adaptive spike detector. The firing rate is divided by the number of electrodes to report a well-mean value. The recordings before and after chemical treatment are used to calculate a percent change in the mean firing rate in each well.Data from the assay component CCTE_Shafer_MEA_acute_firing_rate_mean was analyzed into 1 assay endpoint. This assay endpoint, CCTE_Shafer_MEA_acute_firing_rate_mean, was analyzed in the negative analysis fitting direction relative to DMSO as the negative control and baseline of activity. Using a type of functional reporter, gain or loss-of-signal activity can be used to understand electrical activity.
Spontaneous activity in the cortical cultures was recorded using an Axion Biosystems Maestro 768 channel amplifier and Axion Integrated Studios (AxIS) v1.8 (or later) software. The amplifier recorded from all channels simultaneously (gain = 1200 x; sampling rate = 12.5 kHz/channel): raw signals were filtered with a Butterworth band-pass filter (300-5000 Hz), which filters out slower local field potentials leaving only fast potentials, i.e., "spikes", arising from extracellular currents associated with action potentials (Pine 2006; Wheeler and Nam 2011). On-line spike detection of filtered signals was conducted with the AxIS adaptive spike detector, using a threshold of 8x the root mean squared (rms) noise on each channel. Any electrodes with rms noise levels greater than 5 uV were grounded (e.g., no data were recorded). Once grounded, an electrode was grounded for the duration of the experiment. All recordings were conducted at 37 C. Wells were deemed usable if on the day of the exposure >/= 10 electrodes were active (defined as >/= 5 spikes/min). On DIV 13 or 15, a minimum of three wells from one cortical culture preparation were treated with each compound (0.03-40 uM). Prior to recording baseline activity, each mwMEA plate was placed in the Maestro at 37 C and allowed to sit for 20 min while firing rates stabilized. Baseline activity (40 min) was recorded before the addition of each compound. An additional 40 min of spontaneous activity was recorded in the presence of each compound. Changes in network parameters relative to baseline were assessed following compound treatment.

**Q.** For `CC1(C)C(C=C(Cl)Cl)C1C(=O)OC(C#N)c1ccc(F)c(Oc2ccccc2)c1` (centres undefined), which AC50 is on record?
**A.** The AC50 was 450 nM (active) and 4.51 µM (active).

**Q.** For `ClC1C(Cl)C(Cl)C(Cl)C(Cl)C1Cl` (centres undefined), which AC50 is on record?
**A.** The AC50 was 20 µM (active).

**Q.** Which outcome does the source give for `N#Cc1c(Cl)c(Cl)c(Cl)c(C#N)c1Cl` here?
**A.** Its outcome is “inactive”.

**Q.** Which outcome does the source give for `CNC(=O)/C=C(\C)OP(=O)(OC)OC` here?
**A.** The outcome was “inactive”.

**Q.** For `O=C(O)CCCOc1ccc(Cl)cc1Cl`, which outcome is on record?
**A.** The outcome was “inactive”.

**Q.** For `N#CN`, which outcome is on record?
**A.** Its outcome is “inactive”.

**Q.** With `Clc1ccccc1-c1nnc(-c2ccccc2Cl)nn1` as the compound, how does the outcome read?
**A.** The outcome was “inactive”.

**Q.** With `CNC(=O)CSP(=S)(OC)OC` as the compound, how does the outcome read?
**A.** The outcome was “inactive”.

**Q.** With `CC(C)N(C(=O)COc1nnc(C(F)(F)F)s1)c1ccc(F)cc1` as the compound, how does the AC50 read?
**A.** The AC50 was 5.77 µM (active).

**Q.** What about the outcome of the same compound?
**A.** The outcome was “inactive”.

**Q.** With `CCC(C)Nc1c([N+](=O)[O-])cc(C(C)(C)C)cc1[N+](=O)[O-]` (centres undefined) as the compound, how does the outcome read?
**A.** Its outcome is “inactive”.

**Q.** Which outcome does the source give for `CC(C)OC(=O)Nc1cccc(Cl)c1` here?
**A.** The outcome was “inactive”.

**Q.** For `O=S1OCC2C(CO1)C1(Cl)C(Cl)=C(Cl)C2(Cl)C1(Cl)Cl` (centres undefined), which outcome is on record?
**A.** The outcome was “inactive”.

**Q.** Which outcome does the source give for `O=S(=O)(O)C(F)(F)C(F)(F)C(F)(F)C(F)(F)C(F)(F)C(F)(F)C(F)(F)C(F)(F)F` here?
**A.** Its outcome is “inactive”.

**Q.** With `O=[N+]([O-])/N=C1\NCCN1Cc1ccc(Cl)nc1` as the compound, how does the outcome read?
**A.** Its outcome is “inactive”.

**Q.** With `COP(=S)(OC)Oc1ccc(SC)c(C)c1` as the compound, how does the AC50 read?
**A.** Its AC50 is 7.7 µM (active).

**Q.** For `CCCN(CCOc1c(Cl)cc(Cl)cc1Cl)C(=O)n1ccnc1`, which AC50 is on record?
**A.** Its AC50 is 1.24 µM (active).

**Q.** With `CC[C@H](C)[C@H]1O[C@]2(C=C[C@@H]1C)C[C@@H]1C[C@@H](C/C=C(\C)[C@@H](O[C@H]3C[C@H](OC)[C@@H](O[C@H]4C[C@H](OC)[C@@H](O)[C@H](C)O4)[C@H](C)O3)[C@@H](C)/C=C/C=C3\CO[C@@H]4[C@H](O)C(C)=C[C@@H](C(=O)O1)[C@]34O)O2` (tested in a mixture with another compound) as the compound, how does the AC50 read?
**A.** The AC50 was 0.00477 µM (active).

**Q.** For `O=C1c2ccccc2C(=O)N1SC(Cl)(Cl)Cl`, which outcome is on record?
**A.** The outcome was “inactive”.

**Q.** For `Oc1ccc(Cl)cc1Cc1ccccc1`, which AC50 is on record?
**A.** The AC50 was 1.08 µM (active).

**Q.** For `CCC(C)(C)C(=O)OC1=C(c2ccc(Cl)cc2Cl)C(=O)OC12CCCCC2`, which outcome is on record?
**A.** Its outcome is “inactive”.

**Q.** Which AC50 does the source give for `Oc1cc(Cl)ccc1Oc1ccc(Cl)cc1Cl` here?
**A.** The AC50 was 1.89 µM (active).

**Q.** With `CCCN(CCC)c1c([N+](=O)[O-])cc(C(F)(F)F)cc1[N+](=O)[O-]` as the compound, how does the outcome read?
**A.** Its outcome is “inactive”.

**Q.** For `C[C@H]1[C@H](c2ccc(Cl)cc2)SC(=O)N1C(=O)NC1CCCCC1`, which AC50 is on record?
**A.** The AC50 was 13.1 µM (active).
